ATXN2 expr inh – Primary qHTS for Inhibitors of ATXN expression. HEK-293 ATXN2-luciferase reporter, luminescence, 24 h. Potency, µM (top dose mostly 57 µM), usual class: inhibitors. 360,000 compounds, 0.72% hits. AID 1745845, 2022; note: nearly all actives have a fitted effect of over 55% in size
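ATXN2-luciferase reporter cells (luciferase flanked by upstream and downstream ATXN2 gene portions) were treated 24 h at 37 °C with compounds at up to 57 uM. SteadyGlo luminescence gave expression; GF-AFC fluorescence gave viability.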
HTT ATP protect – qHTS Multiplex Assay to Identify Dual Action Probes in a Cell Model of Huntington: Cytoprotection (ATP) | Potency, µM (highest dose often 56.4 µM), usual class: activators | 230,000 compounds, 0.14% hits | PC12 HTT-Q103 induced, cytoprotection, ATP luminescence, 40 h; note: nearly all actives have a fitted effect of over 45% in size
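Stable PC12 Q103-GFP cells in serum-supplemented, phenol red-free DMEM; induction by tebufenozide at 100 nM final; compound dose series; cell viability quantified luminescently from ATP.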
ATXN viability – Viability Counterscreen for Primary qHTS for Inhibitors of ATXN expression; S2 cells (HEK-293 line with an ATXN2-luciferase reporter) viability, CellTiter-Fluor protease fluorescence, 24 h; Potency, µM (highest dose often 56.7 µM), hits mostly cytotoxic; 400,000 compounds, 0.49% hits; AID 651635, 2014; note: nearly all actives have a fitted effect of over 40% in size
HepG2 viability – qHTS for Inhibitors of TGF-b: Cytotox Counterscreen; HepG2 CAGA-GFP viability, ATP luminescence, 18 h; Potency, µM (series often up to 46.1 µM), hits mostly cytotoxic; 410,000 compounds, 0.76% hits
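HepG2 CAGA-GFP cells (1000/well, DMEM with 1% FBS) received compound, then TGF-beta at 500 pg/mL final, and were incubated 18 hours at 37 degrees C. Viability was read by CellTiter-Glo luminescence. Media-only wells were set as complete cell-killing and DMSO as no toxicity.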
TGFb SMAD3 inh – qHTS for Inhibitors of TGF-b; Potency, µM (highest dose often 46.1 µM), usual class: inhibitors; HepG2 CAGA-GFP TGF-b/SMAD3 reporter, GFP fluorescence, 18 h; TGF-beta stimulated, 500 pg/mL final; 410,000 compounds, 1.2% hits; AID 588855, 2011; note: nearly all actives have a fitted effect of over 65% in size
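HEPG2 CAGA-GFP cells (1000/well, DMEM with 1% FBS) were pre-incubated 2 h at 37 degrees C, given compound by pin tool, then stimulated with TGF-beta at 500 pg/mL final for 18 h before per-cell GFP fluorescence imaging.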
HttQ103 aggreg – qHTS Multiplex Assay to Identify Dual Action Probes in a Cell Model of Huntington: Aggregate Formation (GFP) | PC12 HttQ103-GFP aggregates, Acumen cytometry, 40 h | Potency, µM (doses to about 46.1 µM), most hits filed as inhibitors | 220,000 compounds, 1.1% hits | AID 1688, 2009; note: nearly all actives have a fitted effect of over 60% in size
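Steps: seed 1500 PC12 HTTQ103-GFP cells/well; add tebufenozide, 100 nM final; add compound titration; add ATPLite reagent; quantify GFP aggregates by laser scanning cytometry.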
Hits are given with their value; [ ] = dose if it differs, or a comment. Compounds with a hit are over-represented: about 2.8% of the library has one in this group of screens. Calls come from the whole dose curve; as a rule, active = well fitted curve in the direction sought with a large enough effect; inconclusive = small, poorly fitted or top-dose-only effect, or another doubt; inactive = no such curve, though single readings can be large; an effect the other way counts as inactive or inconclusive.

For Cc1cccc2sc(NC(=O)CN(C)S(=O)(=O)c3ccc(Br)s3)nc12 the results were ATXN2 expr inh inactive, HTT ATP protect inactive, ATXN viability inactive, HepG2 viability inactive, TGFb SMAD3 inh inconclusive and HttQ103 aggreg inconclusive.
`S=c1nc2ccccc2c2nc(-c3ccccc3Br)[nH]n12` gave ATXN2 expr inh 25µM, ATXN viability inconclusive, HepG2 viability inactive and TGFb SMAD3 inh inactive.
Screening O=S(=O)(Nc1ccc(-c2csc(-c3ccccc3)n2)cc1)c1ccccc1 returned ATXN2 expr inh inactive, HTT ATP protect inactive[10 µM], ATXN viability inconclusive, HepG2 viability 14µM, TGFb SMAD3 inh inconclusive and HttQ103 aggreg inactive.
Screening COc1ccc(NC(=O)c2cccc3c(-c4cnn(C)c4)coc23)cc1 returned ATXN2 expr inh inactive, ATXN viability inactive, HepG2 viability inactive and TGFb SMAD3 inh inactive.
Screening COc1ccc(CNCC(O)(c2ccccc2)c2ccc(Cl)cc2)cc1 (stereo not drawn) returned ATXN2 expr inh inconclusive, HTT ATP protect inactive[10 µM], ATXN viability inactive, HepG2 viability 16µM, TGFb SMAD3 inh inconclusive and HttQ103 aggreg inconclusive.
For O=C1S/C(=C\c2ccc(N3CCOCC3)o2)C(=O)N1c1ccccc1 the results were ATXN2 expr inh inactive, HTT ATP protect inactive, ATXN viability inconclusive, HepG2 viability inactive, TGFb SMAD3 inh inactive and HttQ103 aggreg 15.8µM.
Screening Cc1cc(N/N=C/c2ccc(O)c(C)c2O)nc(-c2ccccc2O)n1 returned ATXN2 expr inh inconclusive, HTT ATP protect inactive[10 µM], ATXN viability 16µM, HepG2 viability 11µM, TGFb SMAD3 inh inconclusive and HttQ103 aggreg 16µM.
Screening C=C1C=C(C(F)F)n2ncc(C(=O)Nc3ccc(Br)cc3C(F)(F)F)c2N1 returned HepG2 viability inactive and TGFb SMAD3 inh inactive.
O=C1N/C(=N\N=C\c2cccs2)SC1Cc1ccc(Cl)cc1Cl (stereo not drawn) was read as ATXN2 expr inh inactive, HTT ATP protect inactive[10 µM], ATXN viability inconclusive, HepG2 viability inactive, TGFb SMAD3 inh inactive and HttQ103 aggreg inactive.
For CC(=O)NC(CCS(C)(=O)=O)C(=O)Nc1ccc2c(c1)OCO2 (stereo not drawn) the results were ATXN2 expr inh inactive, ATXN viability inactive, HepG2 viability inactive, TGFb SMAD3 inh inactive and HttQ103 aggreg 1.1µM.
Screening CCOC(=O)CSc1nc2cc(C(=O)N3CCCC3)ccc2c(=O)n1Cc1ccccc1 returned ATXN2 expr inh inactive, HTT ATP protect inactive, ATXN viability inactive, HepG2 viability inactive, TGFb SMAD3 inh inactive and HttQ103 aggreg inactive.
Screening COc1ccc(Nc2sc(C(=O)Nc3cccc(Cl)c3)c(N)c2C(=O)Nc2ccccc2OC)cc1 returned HTT ATP protect inactive[10 µM] and HttQ103 aggreg inactive.
Screening Cc1cccc(C(=O)N2CCC(=O)N([C@H](COCc3cccc(C(F)(F)F)c3)Cc3ccccc3)CC2)c1 returned ATXN2 expr inh inconclusive, HTT ATP protect inactive and ATXN viability 32µM.
`CCOC(=O)c1ccc(-c2ccc(/C=C(\C#N)c3nc4ccc(C)cc4[nH]3)o2)cc1` gave HepG2 viability 3.2µM.
`CC(C)(C)c1ccc(S(=O)(=O)N2CCN(Cc3noc(CCC(=O)N4CCCCC4)n3)CC2)cc1` gave HepG2 viability inactive and TGFb SMAD3 inh inconclusive.
Screening Cc1ccc(C23CC4CC(CC(CN)(C4)C2)C3)cc1 returned ATXN2 expr inh inactive[11.3 µM], HTT ATP protect inactive[10 µM], ATXN viability inconclusive, HepG2 viability inactive, TGFb SMAD3 inh inconclusive and HttQ103 aggreg inactive.
`NCC12CC3CC(C1)CC(c1ccc(Br)cc1)(C3)C2` gave HepG2 viability 13µM and TGFb SMAD3 inh inconclusive.
Screening CN(C)CCNc1ccc(CO)c2oc3ccc(O)cc3c(=O)c12 returned ATXN2 expr inh 21µM, ATXN viability 27µM, HepG2 viability inactive and TGFb SMAD3 inh inconclusive.
Screening Cc1cccc(NS(=O)(=O)c2ccc(C3CCCCC3)cc2)c1 returned ATXN2 expr inh inactive, HTT ATP protect inactive, ATXN viability inactive, HepG2 viability inactive, TGFb SMAD3 inh inconclusive and HttQ103 aggreg 11µM.
Screening CNc1nc2cc([N+](=O)[O-])c([N+](=O)[O-])cc2nc1NC returned ATXN2 expr inh inconclusive, HTT ATP protect inactive[10 µM], ATXN viability inactive, HepG2 viability inactive, TGFb SMAD3 inh 7.1µM and HttQ103 aggreg inactive.
`C=C1C=C(C(F)F)n2ncc(C(=O)N3CCCCC3)c2N1` gave HepG2 viability inactive and TGFb SMAD3 inh inactive.
`CC(C)c1c(C(=O)NCCN2CCOCC2)cnn1-c1nccc(-c2cccs2)n1` gave ATXN viability inactive.
Screening Cc1ccc2occ(/C=N/NC(=O)[C@@H](N)Cc3ccccc3)c(=O)c2c1 returned ATXN2 expr inh inactive, HTT ATP protect inactive[10 µM], ATXN viability inactive, HepG2 viability 10µM, TGFb SMAD3 inh inactive and HttQ103 aggreg inactive[9.22 µM].
For COC(=O)C1(C(=O)OC)CC2=CC(CC2=O)Cc2ccccc2[C@@H]1C[N+](=O)[O-] (stereo partly drawn) the results were HTT ATP protect inactive.
Screening Cc1ccc(Cn2ncc(Cl)c(Cl)c2=O)cc1 returned ATXN2 expr inh inconclusive, HTT ATP protect inactive[10 µM], HepG2 viability inactive, TGFb SMAD3 inh inconclusive and HttQ103 aggreg inconclusive.
CCOC(=O)CN1C(c2ccc(O)cc2)Nc2ccc(Br)cc2C1c1ccccc1 (stereo not drawn) was read as ATXN2 expr inh inconclusive, HTT ATP protect inactive[10 µM], ATXN viability 20µM, HepG2 viability inactive, TGFb SMAD3 inh inconclusive and HttQ103 aggreg inactive.
For Cc1cc(NC(=O)c2cccnc2)ccc1NC(=O)c1ccco1 the results were ATXN2 expr inh inactive, HTT ATP protect inactive, ATXN viability inactive, HepG2 viability inactive, TGFb SMAD3 inh inactive and HttQ103 aggreg inactive.
CCOc1ccc(-c2nnc(N3CCCCC3)c3ccccc23)cc1 was read as ATXN2 expr inh inconclusive, HTT ATP protect inactive, ATXN viability 28µM, HepG2 viability inactive, TGFb SMAD3 inh inactive and HttQ103 aggreg 11µM.
C=C1CC(COc2cc(=O)oc3ccccc23)(c2ccccc2)OC1=O (stereo not drawn) was read as ATXN2 expr inh inconclusive, HepG2 viability 6.31µM and TGFb SMAD3 inh 5.01µM.
Screening COC(=O)C1=C(C(=O)OC)[C@@H]2N(Cc3ccccc3)c3ccccc3[C@@]23C[C@@H](C(=O)OC)N(S(=O)(=O)c2ccc(C)cc2)C3=N1 returned HTT ATP protect inactive[10 µM].
For CCOc1ccccc1NS(=O)(=O)c1ccc(-c2cnc(C3CC3)o2)cc1 the results were ATXN viability inactive, HepG2 viability inactive and TGFb SMAD3 inh 4.5µM.

High-throughput results as filed in PubChem BioAssay.
